From PubChem BioAssay
aSyn 5UTR act = Activators via SNCA 5'UTR binding, MLPCN; alpha-synuclein 5'UTR reporter, activators screen; activity score, % (tested at 7.5 µM), hits read low; hit rate 7.1% among 300,000; AID 1814; in the data active = activity score below about -60%
A number is an active result; i = inactive. The list is a sample of the results.

SMILES	aSyn 5UTR act
COc1cc2c(cc1OC)C(c1ccc(Br)cc1)NCC2 (stereo not drawn)	i
CCO[C@@H]1OC(C(=O)NCc2nc3ccccc3[nH]2)=C[C@H](C(C)(C)C)[C@H]1CCCO	i
c1ccc2c(c1)oc1c(Nc3ccc(CN4CCOCC4)cc3)ncnc12	-102
Cc1cc(C)nc(NC(=O)c2ccc3c(c2)OCO3)c1	-94
Cc1cc(=O)oc2cc(OCc3cc4c(cc3Cl)OCO4)ccc12	-66
Cc1ccc2nc(-c3cccc(S(=O)(=O)N(C)C)c3)cn2c1	-171
O=C(NC(=S)NNC(=O)[C@H]1C[C@@H]1c1ccccc1)c1cccc(F)c1	i
Cc1csc(NC(=O)c2cn3ccccc3n2)n1	i
CCOC(=O)CNC(=O)c1ccc2c(c1)OCCO2	-64
Cc1cc(N2CCCC2)nc(-c2ccccc2O)n1	-61.7
CC(=O)Nc1nc2cccc([N+](=O)[O-])c2s1	-67.8
CC[n+]1c(/C=C/c2ccc(OC)c(OC)c2)ccc2ccccc21	-117
O=C(Nc1ccc2c(c1)oc1ccccc12)C1CC1	-138
CCC(=O)n1nc(-c2ccc(OC)cc2)nc1SC	-92
CC(=O)c1c(C)nc(Nc2nc3ccccc3s2)nc1C	-82.8
CCC(=O)Nc1cccc(NC(=S)NC(=O)c2ccc(C)cc2)c1	-156
S=c1[nH]c(-c2ccc(Cl)cc2)cs1	-75.8
O=C(Nc1ccc2nc(C3CC3)n(Cc3ccccc3)c(=O)c2c1)C1CC1	-251
O=C(Nc1nc2c(F)cc(F)cc2s1)C1CCN(C(=O)c2ccc(F)cc2)CC1	-162.2
COc1ccc(NC(=O)c2ccccc2C)cc1	-132
Fc1cccc2sc(Nc3nc4c(F)cccc4s3)nc12	-210.1
Cn1cc(-c2nc3ccccc3[nH]2)c2ccccc21	-124.2
O=C(NCC(O)c1ccccc1)c1cccs1 (stereo not drawn)	-136
O=c1cnc2ccccc2n1Cc1ccc(Br)cc1	-65
c1ccc(Nc2nc3ccccc3[nH]2)nc1	-169
SMILES	aSyn 5UTR act
COC(=O)c1sc(NC(=O)Cc2cccs2)nc1C	-69
CC(=O)c1cccc(NC(=O)c2ccc(Br)o2)c1	-71
Nc1ccc2oc(-c3cccs3)nc2c1	-89
CCCc1cc(C(=O)NNC(=S)Nc2cccc(C)c2)cs1	-101
CCOc1ccccc1/C=C/C(=O)c1ccc(Cl)cc1	-79.7
Cc1ccc(NC(=O)/C=C/c2cccs2)c([N+](=O)[O-])c1	-161
Cc1cccc(NC(=O)c2cnc3sccn3c2=O)n1	-115.5
O=C(Nc1nc2ccccc2s1)c1cccc(N2C(=O)CCC2=O)c1	-82.1
O=C(NCCSc1ccccc1)c1ccccc1	-191
N#CCc1nc(CSc2nc3ccccc3o2)cs1	-134
Oc1ccc(/C=N/n2cc(-c3ccccc3)[nH]c2=S)cc1	-92.0
CCOC(=O)C1(Cc2ccccc2Cl)CCN(C(=O)CN2CCOC2=O)CC1	-145
Nc1c(C(=O)NCc2ccco2)sc2nc3c(cc12)C(=O)CCC3	-94
C/C(=N\NC(=O)c1cccc(Br)c1)c1ccccn1	i
COc1ccccc1OCc1nc2ccccc2[nH]1	-70
C/C(=N/NC(=O)c1cc2ccccc2cc1O)C1C(=O)c2ccccc2C1=O	-94
Cc1ccc(OCC(=O)Nc2cccc(O)c2)cc1C	-172
COc1cc(/C=C/c2ccc3cccc(O)c3n2)ccc1O	-66.6
NC(=O)c1ccccc1NC(=O)/C=C/c1c(Cl)cccc1Cl	-189
O=c1cccc2c1c1cc[nH]c3ccc(=O)n2c31	i
O=C(NCCc1ccccc1)Nc1ccc2c(c1)OCO2	-80
O=C(Nc1ccc(Br)cc1)N1CCCCC1	-63
C/C(=N\Nc1nc(C)cc(-c2ccccc2)n1)c1cccc(N)c1	-64
CSc1ccccc1NC(=O)CSCc1ccc(C)cc1	-113
O=C(Nc1cccc(-c2csc(Nc3ccc(Cl)cc3)n2)c1)c1cc([N+](=O)[O-])cc(C(F)(F)F)c1	-72.0
SMILES	aSyn 5UTR act
CN(C)CCN(C(=O)c1ccc(Br)s1)c1nc2cc3c(cc2s1)OCCO3	-71.5
Cc1ccc(C2=NN(C(=S)Nc3ccccc3)C(c3ccco3)C2)cc1 (stereo not drawn)	-178
O=C(Nc1ccccc1)c1ccc(CSc2ccccn2)cc1	-102
c1ccc(Nc2ccnc(Nc3ccccc3)n2)cc1	-100.4
O=C(Nc1nc(-c2ccccc2)cs1)c1cccs1	-144
N/C(=N\OC(=O)CSc1ccccc1)c1ccc([N+](=O)[O-])cc1	-121.0
Cc1nn(-c2ccccc2)c(C)c1/C=N/NC(=O)CSc1nnc(SCc2ccccc2Cl)s1	-71
Cc1nc(-c2ccccn2)sc1C(=O)Nc1ccc(Cl)c(Cl)c1	-78.4
O=[N+]([O-])c1cccc(-c2cn3ccccc3n2)c1	-93
FC(F)(F)c1cnc(-c2cnc(-c3cccnc3)nc2)c(Cl)c1	-124.3
O=C(C1=C[C@@H](c2csc3ccccc23)C[C@@H](OCc2ccc(CO)cc2)O1)N1CCN(Cc2ccc3c(c2)OCO3)CC1	i
CNC(=S)N/N=C/c1ccc(C(C)C)cc1	-160.8
CC1(C)CC(=O)C=C(NNC(=O)c2ccccc2O)C1	-93
Cc1cccc(-n2c(C)cc(C(=O)NC3CCCCC3)c2C)c1	-76
O=C(NCc1ccccn1)C(=O)Nc1ccccc1	-150
